Source: PubChem BioAssay
Active and inactive are the calls of the source.

Legend:
[1] = binders of probe aFSTL3 on microarray, primary screen, stem cell growth factor project, biochemical, small-molecule microarray, fluorescence 635/667 (AID 1064); details: higher = more signal;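 note: measures binding of the biotinylated anti-FSTL3 antibody to printed compounds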
[2] = binders from COS7 lysate, DM2A8 probe, primary screen, torsin A project, cell lysate, small-molecule microarray, fluorescence 635/667 (AID 1065); details: higher = more signal, COS7 lysate expressing mutant human TOR1A
[3] = binders of probe aFGF2 on microarray, primary screen, stem cell growth factor project, biochemical, small-molecule microarray, fluorescence 635/667 (AID 1067); details: higher = more signal;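 note: measures binding of biotinylated aFGF2 protein to printed compounds on slides; z-score merges feature fluorescence and signal-to-noise across triplicate slides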
[4] = binders of probe aFGF10 on microarray, primary screen, stem cell growth factor project, biochemical, small-molecule microarray, fluorescence 635/667 (AID 1071); details: higher = more signal;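 note: score merges 667 nm spot intensity and signal to noise from triplicate slides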
[5] = biological target: Neurogenic locus notch homolog protein 2 (Homo sapiens) (UniProt Q04721); assay: Notch2 binders on small-molecule microarrays, primary screen, biochemical, small-molecule microarray, 635 nm fluorescence, stem cell growth factors (AID 1073); details: Notch2 binding, higher = more signal
[6] = biological target: Pro-neuregulin-1, membrane-bound isoform (Homo sapiens) (UniProt Q02297); assay: NRG1 binders on small-molecule microarrays, primary screen, psychiatric disease protein project, biochemical, small-molecule microarray, fluorescence 635/667 (AID 1075); details: NRG1 binding, 635 nm fluorescence, higher = more signal;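 note: score combines 667 nm spot fluorescence with signal to noise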
[7] = system: Neuregulin-1 EGF-like domain; assay: binders of neuregulin-1 EGF-like domain, primary screen, biochemical, small-molecule microarray, 635 nm fluorescence (AID 1081); details: small-molecule microarray binding, higher = more signal;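 note: binding of the protein to compounds printed on small-molecule microarray slides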
[8] = FRG1 promoter luciferase signal modulators, primary screen, FRG1 inhibition for FSHD, cell-based, C2C12 myotubes, firefly/Renilla luciferase, luminescence (AID 1084); details: higher = more signal, called active from +8 up or from −8 down
[9] = binders of probe aFST on microarray, primary screen, stem cell growth factor project, biochemical, small-molecule microarray, fluorescence 635/667 (AID 1086); details: higher = more signal;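 note: score merges 667 nm fluorescence with signal-to-noise of each printed compound spot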
[10] = binders of probe aHhip on microarray, primary screen, stem cell growth factor project, biochemical, small-molecule microarray, fluorescence 635/667 (AID 1087); details: higher = more signal;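 note: score merges spot fluorescence at 667nm with spot signal to noise ratio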
[11] = system: PRMT1 (protein arginine N-methyltransferase 1); assay: PRMT1 binders on small-molecule microarrays, primary screen, biochemical, small-molecule microarray, 635 nm fluorescence (AID 1088); details: small-molecule microarray binding, higher = more signal;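 note: binding of Prmt1 protein to compounds spotted on small-molecule microarray slides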
[12] = yeast growth modulation, basal conditions, primary screen, YJM789 clinical isolate, OD600, 24 h (AID 1089);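 note: growth of clinical yeast isolate S. cerevisiae YJM 789 seeded 1000 cells per well; test concentration not given here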; details: S. cerevisiae YJM789 growth, higher = more signal, called active from +8 up or from −8 down
[13] = fission yeast growth modulation, primary screen, strain 972, OD600, 24 h, no modulator (AID 1090);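 note: basal condition with compound alone and no growth modifier present; test concentration not given here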; details: S. pombe 972 growth, higher = more signal, called active from +8 up or from −8 down
[14] = S. cerevisiae growth modulation with rapamycin, primary screen, strain BY4716, OD600, 96 h (AID 1091); details: higher = more signal, called active from +8 up or from −8 down; note: test concentration not given here
[15] = biological target: Torsin-1A-interacting protein 2 (Homo sapiens) (UniProt Q8NFQ8); assay: LULL1 binders on small-molecule microarray, primary screen, cell lysate, human LULL1 lysate, 635/667 nm fluorescence (AID 1092); details: hLULL1 lysate binding, 635 nm fluorescence, higher = more signal;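 note: probe is lysate of COS7 cells overexpressing human LULL1; score merges per-feature 667 nm fluorescence with signal-to-noise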
[16] = E. coli growth modulation, two-sided OD650, primary screen, E. coli filamentation project, strain DRC41, 24 h (AID 1093); details: OD650, 24 h, higher = more signal, called active from +8 up or from −8 down;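 note: MC1000 strain lacking acrAB efflux and sulA so SOS filamentation is blocked; test concentration not given here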
[17] = small-molecule microarray binders of probe aLefty2, primary screen, biochemical, biotinylated probe, 635/667 nm fluorescence (AID 1094); details: higher = more signal;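 note: score merges spot fluorescence near 667 nm with spot signal-to-noise ratio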
[18] = system: Noggin (protein binding on small-molecule microarray); assay: Noggin binders on small-molecule microarray, primary screen, biochemical, 635/667 nm fluorescence (AID 1095); details: 635 nm fluorescence, higher = more signal;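 note: score merges 667 nm feature fluorescence with signal to noise over triplicate slides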
[19] = biological target: Neurogenic locus notch homolog protein 3 (Homo sapiens) (UniProt Q9UM47); assay: NOTCH3 binders on small-molecule microarray, primary screen, biochemical, 635/667 nm fluorescence (AID 1096); details: NOTCH3 binding, 635 nm fluorescence, higher = more signal
[20] = small-molecule microarray binders of probe aEGFR, primary screen, biochemical, biotinylated probe, 635/667 nm fluorescence (AID 1097); details: higher = more signal;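 note: probe is a biotinylated anti-EGFR antibody binding compounds printed on slides; score combines fluorescence near 667 nm and signal to noise of each spot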

Chain of Torsin-1A-interacting protein 2 (Homo sapiens) (Q8NFQ8 whole entry, looked up): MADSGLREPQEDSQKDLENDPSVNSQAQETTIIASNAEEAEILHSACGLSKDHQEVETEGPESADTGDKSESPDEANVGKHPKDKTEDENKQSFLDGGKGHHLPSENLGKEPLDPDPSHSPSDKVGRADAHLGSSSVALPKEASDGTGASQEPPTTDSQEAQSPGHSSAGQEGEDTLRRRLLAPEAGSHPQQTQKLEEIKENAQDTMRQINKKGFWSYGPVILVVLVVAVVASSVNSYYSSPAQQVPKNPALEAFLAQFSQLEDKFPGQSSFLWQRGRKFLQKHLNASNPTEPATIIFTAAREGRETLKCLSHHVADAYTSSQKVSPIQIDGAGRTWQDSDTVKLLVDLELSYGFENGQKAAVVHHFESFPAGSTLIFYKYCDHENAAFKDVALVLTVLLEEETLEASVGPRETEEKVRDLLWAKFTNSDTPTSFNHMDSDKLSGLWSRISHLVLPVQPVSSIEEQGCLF
Chain of Neurogenic locus notch homolog protein 3 (Homo sapiens) (Q9UM47 whole entry, looked up): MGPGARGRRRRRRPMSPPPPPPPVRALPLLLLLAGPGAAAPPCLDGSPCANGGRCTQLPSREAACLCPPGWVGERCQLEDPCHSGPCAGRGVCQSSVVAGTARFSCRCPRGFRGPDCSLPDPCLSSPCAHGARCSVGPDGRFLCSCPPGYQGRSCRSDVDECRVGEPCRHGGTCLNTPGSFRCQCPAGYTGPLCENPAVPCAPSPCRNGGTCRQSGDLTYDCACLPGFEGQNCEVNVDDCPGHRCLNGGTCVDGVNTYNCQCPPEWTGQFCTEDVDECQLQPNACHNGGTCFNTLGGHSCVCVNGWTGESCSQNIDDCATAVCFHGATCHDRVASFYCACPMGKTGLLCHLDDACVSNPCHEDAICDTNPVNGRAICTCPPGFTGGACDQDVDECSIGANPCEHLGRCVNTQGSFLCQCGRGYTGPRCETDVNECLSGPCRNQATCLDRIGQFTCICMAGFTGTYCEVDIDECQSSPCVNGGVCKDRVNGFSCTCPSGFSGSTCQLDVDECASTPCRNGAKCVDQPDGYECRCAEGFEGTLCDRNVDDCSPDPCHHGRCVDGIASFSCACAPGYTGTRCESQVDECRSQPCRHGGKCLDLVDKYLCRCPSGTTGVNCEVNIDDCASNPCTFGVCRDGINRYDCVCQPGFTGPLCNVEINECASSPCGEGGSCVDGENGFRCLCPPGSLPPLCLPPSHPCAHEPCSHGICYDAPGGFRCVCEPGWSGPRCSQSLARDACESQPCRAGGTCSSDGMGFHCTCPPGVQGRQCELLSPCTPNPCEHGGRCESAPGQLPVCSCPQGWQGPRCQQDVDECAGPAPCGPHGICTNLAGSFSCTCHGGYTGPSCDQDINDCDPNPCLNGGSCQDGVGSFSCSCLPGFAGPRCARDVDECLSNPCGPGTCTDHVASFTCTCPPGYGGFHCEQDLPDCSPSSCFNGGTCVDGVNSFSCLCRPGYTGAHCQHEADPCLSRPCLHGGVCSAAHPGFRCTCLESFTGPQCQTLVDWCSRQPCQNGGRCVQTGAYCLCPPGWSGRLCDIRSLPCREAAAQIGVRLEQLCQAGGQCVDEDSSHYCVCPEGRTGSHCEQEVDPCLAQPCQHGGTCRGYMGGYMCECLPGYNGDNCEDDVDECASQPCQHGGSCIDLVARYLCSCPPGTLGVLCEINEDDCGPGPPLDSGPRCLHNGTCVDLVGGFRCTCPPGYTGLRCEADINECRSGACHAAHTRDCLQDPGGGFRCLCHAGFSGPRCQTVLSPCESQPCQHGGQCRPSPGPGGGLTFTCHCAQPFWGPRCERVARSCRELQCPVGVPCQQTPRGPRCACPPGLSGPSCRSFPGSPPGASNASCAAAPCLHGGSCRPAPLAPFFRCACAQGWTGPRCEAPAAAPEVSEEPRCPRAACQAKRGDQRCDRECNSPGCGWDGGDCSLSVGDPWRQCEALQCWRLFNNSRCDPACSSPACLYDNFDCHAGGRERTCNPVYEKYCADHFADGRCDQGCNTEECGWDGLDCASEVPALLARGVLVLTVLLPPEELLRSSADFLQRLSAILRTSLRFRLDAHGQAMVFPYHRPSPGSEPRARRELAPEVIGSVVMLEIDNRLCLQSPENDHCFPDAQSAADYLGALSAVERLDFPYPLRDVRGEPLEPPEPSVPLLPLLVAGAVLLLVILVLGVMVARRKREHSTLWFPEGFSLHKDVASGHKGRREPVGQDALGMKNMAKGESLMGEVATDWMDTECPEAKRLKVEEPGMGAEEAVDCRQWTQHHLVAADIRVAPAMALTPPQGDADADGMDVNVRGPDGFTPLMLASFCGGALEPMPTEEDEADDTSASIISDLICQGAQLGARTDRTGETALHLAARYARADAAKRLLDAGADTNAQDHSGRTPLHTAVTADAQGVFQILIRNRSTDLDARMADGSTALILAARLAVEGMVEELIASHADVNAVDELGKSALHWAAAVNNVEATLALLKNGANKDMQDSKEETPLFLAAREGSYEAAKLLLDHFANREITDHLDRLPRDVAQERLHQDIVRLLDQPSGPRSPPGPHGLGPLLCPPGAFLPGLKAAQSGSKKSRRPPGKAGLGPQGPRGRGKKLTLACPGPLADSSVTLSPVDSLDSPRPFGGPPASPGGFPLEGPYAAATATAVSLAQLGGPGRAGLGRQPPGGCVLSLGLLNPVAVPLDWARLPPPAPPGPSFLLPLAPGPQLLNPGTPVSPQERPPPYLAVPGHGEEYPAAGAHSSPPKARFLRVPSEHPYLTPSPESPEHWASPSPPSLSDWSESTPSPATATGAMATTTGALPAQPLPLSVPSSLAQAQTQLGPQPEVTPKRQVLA
Chain of Pro-neuregulin-1, membrane-bound isoform (Homo sapiens) (Q02297 whole entry, looked up, the tested form may be a part, canonical isoform): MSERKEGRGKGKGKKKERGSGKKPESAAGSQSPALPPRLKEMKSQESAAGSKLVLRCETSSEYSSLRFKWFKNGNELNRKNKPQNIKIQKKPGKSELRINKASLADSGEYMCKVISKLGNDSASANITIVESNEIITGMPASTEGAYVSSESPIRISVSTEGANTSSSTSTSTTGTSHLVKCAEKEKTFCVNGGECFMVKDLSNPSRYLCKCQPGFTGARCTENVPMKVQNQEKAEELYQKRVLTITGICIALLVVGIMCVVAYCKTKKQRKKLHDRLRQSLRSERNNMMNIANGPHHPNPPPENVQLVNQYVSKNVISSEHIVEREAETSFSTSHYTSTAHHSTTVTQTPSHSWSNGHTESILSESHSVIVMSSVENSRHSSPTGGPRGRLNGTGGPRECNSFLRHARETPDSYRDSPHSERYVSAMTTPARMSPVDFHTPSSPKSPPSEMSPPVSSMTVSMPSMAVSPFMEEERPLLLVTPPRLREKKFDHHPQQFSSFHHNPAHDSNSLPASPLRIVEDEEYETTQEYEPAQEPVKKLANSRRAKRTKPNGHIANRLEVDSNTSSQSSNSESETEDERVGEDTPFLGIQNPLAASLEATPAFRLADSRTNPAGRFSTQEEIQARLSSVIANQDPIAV

## COc1ccc(-c2cc3c(c(-c4ccccc4)n2)[Si](C(C)C)(C(C)C)O[C@H]3c2ccccc2)cn1
[1]
  composite z-score: -0.248
[2]
  composite z-score: 0.0094
[3]
  composite z-score: -0.106
[4]
  composite z-score: 0.144
[5]
  composite z-score: 0.241
[6]
  composite z-score: 0.0264
[7]
  composite z-score: 0.335
[8]
  z-score: -0.68 (inactive)
[9]
  composite z-score: -0.116
[10]
  composite z-score: 0.316
[11]
  composite z-score: 1.11
[12]
  z-score: -0.136 (inactive)
[13]
  z-score: -0.572 (inactive)
[14]
  z-score: -0.0946 (inactive)
[15]
  composite z-score: 0.965
[16]
  z-score: -1.03 (inactive)
[17]
  composite z-score: -0.132
[18]
  composite z-score: 0.47
[19]
  composite z-score: 0.596
[20]
  composite z-score: 0.0215

## CC(C)(C)OC(=O)CC[C@@]1(C(=O)NCc2ccccc2)N=C(c2ccc(OCCCO)cc2)O[C@@H]1c1ccccc1
[1]
  composite z-score: 0.844
[2]
  composite z-score: 1.96
[3]
  composite z-score: 0.0096
[4]
  composite z-score: 0.0922
[5]
  composite z-score: 1.24
[6]
  composite z-score: 1.5
[7]
  composite z-score: 1.27
[8]
  z-score: -2.49 (inactive)
[9]
  composite z-score: 1.14
[10]
  composite z-score: -0.304
[11]
  composite z-score: 1.55
[12]
  z-score: -5.26 (inactive)
[13]
  z-score: -1.2 (inactive)
[14]
  z-score: 0.264 (inactive)
[15]
  composite z-score: 3.54
[16]
  z-score: 1.46 (inactive)
[17]
  composite z-score: 0.0717
[18]
  composite z-score: -0.0633
[19]
  composite z-score: 1.1
[20]
  composite z-score: 0.045

## CCCNC(=O)[C@@H]1c2ccccc2C(=O)N(Cc2cc(F)cc(C(F)(F)F)c2)[C@H]1c1ccc(CO)cc1
[1]
  composite z-score: -0.0356
[2]
  composite z-score: 0.711
[3]
  composite z-score: 0.032
[4]
  composite z-score: 0.525
[5]
  composite z-score: 1.12
[6]
  composite z-score: 1.03
[7]
  composite z-score: 1.25
[8]
  z-score: -1.02 (inactive)
[9]
  composite z-score: 0.613
[10]
  composite z-score: 0.0176
[11]
  composite z-score: 1.54
[12]
  z-score: -1.15 (inactive)
[13]
  z-score: -2.49 (inactive)
[14]
  z-score: -1.36 (inactive)
[15]
  composite z-score: 2.83
[16]
  z-score: 1.97 (inactive)
[17]
  composite z-score: 0.0465
[18]
  composite z-score: 1.66
[19]
  composite z-score: 1.05
[20]
  composite z-score: 0.289

## C=CCC(OC(C)=O)[C@@H]1[C@@H](N(Cc2cc3ccccc3o2)C(=O)Cc2ccc(F)cc2)c2cc(OCCCO)ccc2N1C(=O)c1ccc(-c2ccccc2)cc1 (stereo not given in full)
[1]
  composite z-score: 0.117
[2]
  composite z-score: -0.103
[3]
  composite z-score: -0.116
[4]
  composite z-score: -0.263
[5]
  composite z-score: -0.079
[6]
  composite z-score: -0.399
[7]
  composite z-score: -1.03
[8]
  z-score: 0.051 (inactive)
[9]
  composite z-score: 0.141
[10]
  composite z-score: -0.0645
[11]
  composite z-score: -1.44
[12]
  z-score: -0.277 (inactive)
[13]
  z-score: -0.801 (inactive)
[14]
  z-score: -0.76 (inactive)
[15]
  composite z-score: 0.292
[16]
  z-score: 1.64 (inactive)
[17]
  composite z-score: -0.0598
[18]
  composite z-score: -0.737
[19]
  composite z-score: -1.02
[20]
  composite z-score: -0.178

## CCCC=C(CCC)[C@@H](NS(=O)(=O)c1ccc(C(F)(F)F)cc1)c1ccc(-c2ccccc2)cc1
[1]
  composite z-score: 0.357
[2]
  composite z-score: 0.0864
[3]
  composite z-score: 0.0407
[4]
  composite z-score: 0.309
[5]
  composite z-score: 1.5
[6]
  composite z-score: 0.801
[7]
  composite z-score: 1.02
[8]
  z-score: -0.001 (inactive)
[9]
  composite z-score: 1.38
[10]
  composite z-score: 2.14
[11]
  composite z-score: 1.09
[12]
  z-score: 0.251 (inactive)
[13]
  z-score: -3.21 (inactive)
[14]
  z-score: -0.1 (inactive)
[15]
  composite z-score: 3
[16]
  z-score: -0.39 (inactive)
[17]
  composite z-score: 0.0491
[18]
  composite z-score: 0.77
[19]
  composite z-score: 0.762
[20]
  composite z-score: -0.013

## C[C@@H]1C=CCC(=O)OC[C@H]2O[C@@H](C=C[C@@H]2O)[C@H](C)C=CCC(=O)OC[C@H]2O[C@H]1C=C[C@@H]2O
[1]
  composite z-score: -0.663
[2]
  composite z-score: 0.919
[3]
  composite z-score: -0.113
[4]
  composite z-score: 0.526
[5]
  composite z-score: 0.16
[6]
  composite z-score: -0.0241
[7]
  composite z-score: 0.567
[8]
  z-score: -0.274 (inactive)
[9]
  composite z-score: 0.0915
[10]
  composite z-score: 0.346
[11]
  composite z-score: 1.06
[12]
  z-score: -2.14 (inactive)
[13]
  z-score: -2.87 (inactive)
[14]
  z-score: -1.09 (inactive)
[15]
  composite z-score: -0.552
[16]
  z-score: 0.332 (inactive)
[17]
  composite z-score: -0.0196
[18]
  composite z-score: 1.37
[19]
  composite z-score: 1
[20]
  composite z-score: 0.0779
